Reference: ChEMBL document CHEMBL4808148, “HDAC6 screening dataset using tau-based substrate in an enzymatic assay yields selective inhibitors and activators” (2021)
Where “and” joins values, the source holds several entries; their conditions need not be identical. Equal entries are not always repeated. Hit rate of the full screen: of about 5,600 compounds, about 150 (2.7%) showed an effect of 50% or more. For the sample, strong results were picked, then their nearest neighbours and some compounds at random.

Legend:
[1] = target: T1, Protein deacetylase HDAC6 (Homo sapiens) (UniProt Q9UBN7); conditions: at 10 µM
T1 sequence (whole entry): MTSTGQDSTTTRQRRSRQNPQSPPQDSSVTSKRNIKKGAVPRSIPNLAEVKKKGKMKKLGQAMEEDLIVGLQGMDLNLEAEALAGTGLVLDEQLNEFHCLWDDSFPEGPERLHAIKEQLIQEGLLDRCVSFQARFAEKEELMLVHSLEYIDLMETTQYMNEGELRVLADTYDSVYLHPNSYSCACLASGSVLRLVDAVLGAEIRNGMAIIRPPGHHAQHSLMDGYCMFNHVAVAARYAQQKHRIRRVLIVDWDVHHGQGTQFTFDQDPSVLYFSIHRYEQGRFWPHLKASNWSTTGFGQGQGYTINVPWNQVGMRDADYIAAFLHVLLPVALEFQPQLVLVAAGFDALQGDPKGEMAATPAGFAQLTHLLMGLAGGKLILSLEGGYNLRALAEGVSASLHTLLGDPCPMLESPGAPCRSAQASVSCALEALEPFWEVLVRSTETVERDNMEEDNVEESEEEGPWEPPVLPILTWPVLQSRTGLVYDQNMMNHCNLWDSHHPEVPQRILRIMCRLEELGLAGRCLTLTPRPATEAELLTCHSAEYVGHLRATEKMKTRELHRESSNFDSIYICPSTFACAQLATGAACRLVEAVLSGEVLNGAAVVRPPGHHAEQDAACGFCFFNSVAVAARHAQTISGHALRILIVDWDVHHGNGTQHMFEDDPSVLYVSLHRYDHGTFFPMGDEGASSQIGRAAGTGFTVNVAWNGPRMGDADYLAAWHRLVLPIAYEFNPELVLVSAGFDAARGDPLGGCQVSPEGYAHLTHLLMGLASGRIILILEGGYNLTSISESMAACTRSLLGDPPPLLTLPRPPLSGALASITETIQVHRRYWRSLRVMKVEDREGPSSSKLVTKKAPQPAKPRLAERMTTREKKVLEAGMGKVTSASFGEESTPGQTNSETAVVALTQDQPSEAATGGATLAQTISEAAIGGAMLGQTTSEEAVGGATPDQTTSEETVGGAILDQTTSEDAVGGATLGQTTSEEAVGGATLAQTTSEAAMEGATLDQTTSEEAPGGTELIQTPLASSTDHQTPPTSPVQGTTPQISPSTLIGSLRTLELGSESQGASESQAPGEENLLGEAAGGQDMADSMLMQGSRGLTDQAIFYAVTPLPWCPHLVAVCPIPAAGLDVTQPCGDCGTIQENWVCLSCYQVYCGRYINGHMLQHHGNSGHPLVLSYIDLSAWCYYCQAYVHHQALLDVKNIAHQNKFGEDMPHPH

[2] = target: Protein deacetylase HDAC6 (Homo sapiens) (UniProt Q9UBN7); conditions: at 10 µM; remark: listed apart in the source

Row | Compound | inhibition [1] | inhibition [2]
1 | C#CC1(OCC(O)CN2CCN(c3cccc(C(F)(F)F)c3)CC2)CCCCC1 (stereo not drawn) | 3.19% | –
2 | CN[C@@H](CCCNC(=N)N)C(=O)O | -8.08% | –
3 | CNC[C@@H]1CC[C@@H](N)[C@H](O[C@H]2[C@H](O)[C@@H](O[C@H]3OC[C@](C)(O)[C@H](NC)[C@H]3O)[C@H](N)C[C@@H]2N)O1 | -3.43% | –
4 | C[C@H](Nc1cc(NS(=O)(=O)N2CCC2)nc(SCc2cccc(F)c2F)n1)[C@@H](O)CO | -3.66% | –
5 | Oc1ccc(-c2nc3cc(O)cc(Br)c3o2)cc1 | 54.3% | –
6 | O=C1NC(=S)NC(=O)C1C(=O)Nc1ccccc1 | 95% | –
7 | CC(C)(O)CC(=O)O | 1.27% | –
8 | O=C(c1cc(S(=O)(=O)Nc2ccccc2F)c(F)cc1Cl)N1CCN2CCC[C@@H]2C1 | -3.32% | –
9 | CCC(CC)O[C@@H]1C=C(C(=O)O)C[C@H](N)[C@H]1NC(C)=O | 0.57% | –
10 | O=C(O)c1ccc2c(c1)C(=O)N(c1cccc(Oc3ccc([N+](=O)[O-])cc3)c1)C2=O | 23.5% | –
11 | C[C@H]1NC(=O)NC1=O | 0.16% | –
12 | Cn1c(COc2ccc(CC3SC(=O)NC3=O)cc2)nc2ccccc2c1=O (stereo not drawn) | 6.76% | –
13 | COc1cccc(-n2nc(C(=O)O)cc2-c2ccc(C3CCCCC3)c(Cl)c2)c1 | 1.57% | –
14 | COc1cc(C(=O)NCCCCCC(=O)O)cc(OC)c1OC | -4.19% | –
15 | CN1CCN(c2cccc(Nc3nc4c(-c5ccc(S(C)(=O)=O)cc5)cccn4n3)c2)CC1 | -1.82% | –
16 | COc1ccc(S(=O)(=O)N2CCCN(S(=O)(=O)c3ccc(OC)c(OC)c3)CC2)cc1OC | -6.17% | –
17 | CO/N=C(/C(=O)N[C@@H]1C(=O)N2C(C(=O)O)=C(Cn3ccc(=N)n3CCO)CS[C@H]12)c1csc(N)n1 | -0.61% | –
18 | COc1cc(OC)c(/C=C2/C(=O)Nc3ccccc32)c(OC)c1 | -2.63% | –
19 | Cc1nc2ccc(-n3ncc(C(=O)c4cc5ccccc5[nH]4)c3N)cc2[nH]1 | 95.7% | –
20 | CC(C)c1ccc(C(=O)c2cccs2)c(SCCCCCCCCN(C)C)n1 | 3.78% | –
21 | N=C(N)Nc1ccc(C(=O)Oc2ccc3cc(C(=N)N)ccc3c2)cc1 | 98.3% | –

Row | Compound | inhibition [1] | inhibition [2]
22 | O=C(Oc1ccccc1)c1ccccc1O | 59.6% | –
23 | NC(=O)c1ccc(F)c2c1C[C@@H](N(C1CCC1)C1CCC1)CO2 | -7.93% | –
24 | Cc1ccc(-c2nn(C(C)(C)CNC(=O)c3ncccc3C)c3ncnc(N)c23)cc1 | 6.88% | –
25 | O=C(Nc1ccc(S(=O)(=O)Nc2ccccc2Cl)c(Cl)c1)c1ccccn1 | 13.9% | –
26 | C=C1C(=O)O[C@@H]2[C@H]3C(C)=CC[C@@]34O[C@@]4(C)CC[C@@H]12 | 4.41% | –
27 | O=C(N[C@H]1CCN(C(=O)c2cc(C(F)(F)F)cc(C(F)(F)F)c2)[C@H](Cc2ccc(Cl)cc2)C1)c1ccnc2ccccc12 | -1.37% | –
28 | CN(C)c1ccc(C(=O)NCCCCCCC(=O)NO)cc1 | 97.6% | –
29 | CC(C)c1c2cc(-c3ccnc(N[C@H]4CC[C@H](NC5CCOCC5)CC4)n3)ccc2nn1C | 1.08% | –
30 | CN(C)c1cc(CNCC(C)(C)C)c(O)c2c1C[C@H]1C[C@H]3[C@H](N(C)C)C(O)=C(C(N)=O)C(=O)[C@@]3(O)C(O)=C1C2=O | -4.38% | –
31 | O=C(Nc1ccc(Br)cc1)c1cc(Br)cc(Br)c1O | 47.3% | –
32 | CC(C)(C)c1ccc(O)cc1 | -5.54% | –
33 | NC1CCC(N[C@@H]2C[C@H]2c2ccccc2)CC1 (stereo partly drawn) | -0.23% | –
34 | c1ccc(-c2cnn3cc(-c4ccc(OCCN5CCOCC5)cc4)cnc23)cc1 | 78.4% | –
35 | SEVELAMER HYDROCHLORIDE, CHEMBL1201492 | – | -4.03%
36 | CC(=O)NS(=O)(=O)c1ccc(NC(=O)c2ccccc2C(=O)O)cc1 | -6.68% | –
37 | CN1[C@H]2C[C@H](OC(=O)[C@H](CO)c3ccccc3)C[C@@H]1[C@@H](O)C2 (racemic) | 0.83% | –
38 | c1cc(-c2cnn3cc(-c4ccc(N5CCNCC5)cc4)cnc23)c2cccnc2c1 | -3.93% | –
39 | Cc1cccc(C)c1NC(=O)[C@H]1CCCCN1C | 2.44% | –
40 | O=C1C[C@@]2(C(=O)N1)C(=O)N(Cc1ccc(Br)cc1F)C(=O)c1cccn12 | -2.35% | –
41 | O=C(O)c1cc(O)c(O)c(O)c1 | -7.85% | –
42 | CCOC(=O)[C@H](CCc1ccccc1)N[C@@H](C)C(=O)N1Cc2cc(OC)c(OC)cc2C[C@H]1C(=O)O | -3.25% | –

Row | Compound | inhibition [1] | inhibition [2]
43 | CC1(C)[C@@H]2C[C@H]1[C@@](C)(O)[C@@H](O)C2 | -1.04% | –
44 | c1ccc(CCNc2nc(-c3ccccc3)cs2)cc1 | 83.7% | –
45 | O=C(NN1C(=O)[C@@H]2[C@@H]3C=C[C@@H]([C@H]4C[C@@H]34)[C@@H]2C1=O)c1ccc(C(F)(F)F)cc1 | 3.03% | –
46 | COCCN1CCN(Cc2ccc(-c3n[nH]c4c3C(=O)c3c(NC(=O)NN5CCOCC5)cccc3-4)cc2)CC1 | -4.17% | –
47 | CCC1OC(=O)CC(O)C(C)C(OC2OC(C)CC(N(C)C)C2O)C(CC=O)CC(C)C(=O)/C=C/C2(C)OC2C1C (stereo not drawn) | 10.6% | –
48 | Cc1ccc(S(=O)(=O)Nc2ccc3c(c2)c(C(=O)C(F)(F)F)cn3CC(=O)N[C@@H](CC(C)C)C(=O)O)cc1 | -4.82% | –
49 | OCCCCO | -0.89% | –
50 | O=C(CCBr)N1CC[N+]2(CC1)CC[N+]1(CCN(C(=O)CCBr)CC1)CC2 | 0.06% | –
51 | CS(=O)(=O)c1ccc(-c2cn3ccccc3n2)cc1 | 78.9% | –
52 | Cc1nc2cnc3ccc(C#Cc4cccnc4)cc3c2n1-c1ccc(C(C)(C)C#N)cc1 | 3.93% | –
53 | Cc1oc2ccccc2c1CNC(=O)NCc1cccs1 | 2.62% | –
54 | O=C(CC1CC(c2ccc(F)cc2F)=NO1)N1CCOCC1 (racemic) | 64.3% | –
55 | O=C(O)c1ccccc1C(=O)Nc1ccc(-c2ccccc2)cc1 | 54.2% | –
56 | O=C(/C=C/c1ccccc1)NC(NC(=S)Nc1cccc2cccnc12)C(Cl)(Cl)Cl (stereo not drawn) | 3.55% | –
57 | COc1ccc(-c2cnc3c(-c4cccc5ncccc45)cnn3c2)cc1 | -5.32% and -3.01% | –
58 | CC(C)OC(=O)Nc1cccc(Cl)c1 | -4.5% | –
59 | O=C(O)c1cc(/N=N/c2ccc(O)c(C(=O)O)c2)ccc1O | 95.1% | –
60 | CC[C@H](NC(=O)c1c(O)c(-c2ccccc2)nc2ccccc12)c1ccccc1 | 2.06% | –
61 | C=CC(=O)N1CCC[C@@H](n2c(=O)n(-c3ccc(Oc4ccccc4)cc3)c3c(N)ncnc32)C1 | 6.07% | –
62 | CC(NC(=O)[C@@H](N)Cc1ccc(O)cc1)C(=O)NCC(=O)N(C)[C@@H](Cc1ccccc1)C(=O)N[C@H](CO)CC[S+](C)[O-] (stereo in doubt) | 2.35% | –
63 | CN1C(=O)N(c2cc(Cl)cc(Cl)c2)C(=O)[C@@]1(C)Cc1ccc(Br)cc1 | -0.75% | –
